Measured values as given in PubChem BioAssay (NCATS).
Records with an inconclusive call do not appear. Calls follow the shape of the dose curve; as a rule, active = well fitted curve in either direction with a large enough effect (not every such curve was filed as active); inconclusive = small, poorly fitted or top-dose-only effect, or another doubt; inactive = flat fitted curve, though single readings scatter.

Assay: AP1 Signaling Pathway (AID 357)
Conditions: ME-180 AP-1-bla reporter, EGF-induced, beta-lactamase ratio, 5 h; at 7.69 µM (top of the series) unless noted
Method in brief: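 AP-1-bla ME-180 cells with beta-lactamase reporter under AP-1 response element, stimulated with EC50 EGF; compounds titrated, 5 hours at 37 degrees Celsius. CCF4 read at 460/530 nm ratio; positive and negative modulators judged by AC50.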
% is scaled to controls: 0 for no effect and ±100 for the full control effect.

Activity change, negative = inhibition, inactive:
O=C(c1csnn1)N1CCC2(CCCN(c3ccccn3)C2)CC1 -4.82%
Cc1cccc(CNc2cc(-c3ccccc3C)ncn2)c1 13.4%
O=S(=O)(c1ccccc1)N1CCC2(CCCN(Cc3ccccc3)C2)CC1 10.9%
COc1ccc(C(=O)N2CCC3(CCCN(c4ccncc4)C3)CC2)cc1 7.18%
O=C(c1ccncc1)N1CCC2(CCN(Cc3cc(C(F)(F)F)cc(C(F)(F)F)c3)CC2)CC1 2.71%
O=c1c(CCc2ccccc2)nc2cnc(Nc3ccccc3)nc2n1Cc1cccs1 -26.7%
O=S(=O)(c1ccccc1)N1CCC2(CCCN(c3ccccc3)C2)CC1 17.4%
Cc1noc(C)c1C(=O)N1CCC2(CCCN(c3ccccn3)C2)CC1 -4.45%
Cn1cccc1C(=O)N1CCC2(CCCN(Cc3nccs3)C2)CC1 -3.56%
O=C(c1ccco1)N1CCC2(CCN(Cc3cc(C(F)(F)F)cc(C(F)(F)F)c3)CC2)CC1 -1.98%
Cn1cccc1C(=O)N1CCC2(CCCN(C(=O)Nc3cccc(C#N)c3)C2)CC1 -6.91%
CC(=O)N1CCC2(CCN(Cc3ccc(C#N)cc3)CC2)CC1 -3.09%
O=C(c1ccncc1)N1CCC2(CCCN(c3ncccn3)C2)CC1 -5.83%
O=C(c1cnccn1)N1CCC2(CCCN(c3ccncc3)C2)CC1 -3.01%
N#CCCn1c(=O)c(-c2cccs2)nc2cnc(Oc3ccccc3)nc21 9.42%
O=C(c1cccc(F)c1)N1CCC2(CC1)CCN(c1ccccn1)CC2 -6.05%
O=C(Nc1cccc(F)c1)N1CC2(CCN(C(=O)c3ccncc3)CC2)C1 -11.4%
O=C(c1ccco1)N1CCC2(CC1)CCN(c1ccccn1)CC2 -7.81%
COCCn1c(=O)c(-c2cccs2)nc2cnc(OCc3ccccc3)nc21 2.42%
O=C(Nc1cccc(F)c1)N1CCCC2(CCN(C(=O)c3ccco3)CC2)C1 -8.03%
O=C(Nc1ccccc1)N1CCCC2(CCN(C(=O)c3cccc(F)c3)CC2)C1 -6.89%
O=C(c1cnccn1)N1CCC2(CC1)CCN(c1cccc(-c3ccccc3)c1)CC2 -9.46%
O=C(c1cccc(F)c1)N1CCC2(CCCN(c3ccccc3)C2)CC1 -4.36%
O=S(=O)(c1ccccc1)N1CCC2(CCCN(c3ccncc3)C2)CC1 22.1%

Assay: NFAT Signaling Pathway (AID 444);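 also: carbachol stimulus at about its EC50 of 1 µM final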
Conditions: Jurkat NFAT-bla M1, carbachol, beta-lactamase ratio, 5 h; at 7.69 µM (top of the series) unless noted
Method in brief: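 Jurkat cells with NFAT-driven β-lactamase reporter and co-expressed M1 receptor, stimulated with carbachol (final 1 uM, ~EC50), compound titration, 5 h at 37 °C. CCF4 loaded 1 h at RT; 460/530 nm ratio gave %activity and AC50.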

Activity change, negative = inhibition, inactive:
COCCn1c(=O)c(-c2ccc(OC)cc2)nc2cnc(Nc3ccccc3)nc21 -9.78%
N#Cc1cccc(NC(=O)N2CC3(CCN(C(=O)c4cnccn4)CC3)C2)c1 14.6%
N#CCCn1c(=O)cnc2cnc(Nc3ccccc3)nc21 -3.19%
Cn1cccc1C(=O)N1CCC[C@@]2(CCN(c3cccc(-c4ccccc4)c3)C2)C1 -10.5%
CCNc1ncc2nc(-c3cccs3)c(=O)n(-c3ccc(OC)cc3)c2n1 -15.9%
c1cncc(-c2nc(NCCN3CCOCC3)c3ccccc3n2)c1 7.81%
O=C(Nc1cccc(F)c1)N1CCC2(CC1)CCN(C(=O)c1ccncc1)CC2 -6.93%
CC(=O)N1CCC2(CC1)CCN(c1ccccc1)CC2 -0.227%
O=S(=O)(c1ccccc1)N1CCC2(CCCN(c3ccccc3)C2)CC1 -15.8%
Cc1noc(C)c1C(=O)N1CCC2(CCCN(c3ccccn3)C2)CC1 -10.8%
O=C(c1ccco1)N1CCC2(CCN(Cc3cc(C(F)(F)F)cc(C(F)(F)F)c3)CC2)CC1 2.65%
N#CCCn1c(=O)c(-c2cccs2)nc2cnc(Oc3ccccc3)nc21 15.6%
O=C(Nc1cccc(F)c1)N1CC2(CCN(C(=O)c3ccncc3)CC2)C1 9.26%
COCCn1c(=O)c(-c2cccs2)nc2cnc(OCc3ccccc3)nc21 4.34%
O=C(c1cccc(F)c1)N1CCC2(CCCN(c3ccccc3)C2)CC1 -1.29%

Assay: Stat Signaling Pathway (AID 446);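 also: ME-180 cervical cancer cells given 40 pM IL-6 alongside compound; SIE-controlled beta-lactamase reporter measured as 460/530 nm FRET emission ratio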
Conditions: ME-180 SIE beta-lactamase reporter, IL-6 stimulated, 5 h; at 7.69 µM (top of the series) unless noted
Method in brief: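 Reporter line: ME-180 cervical carcinoma, SIE-beta-lactamase. Treatment: compound with 40 pM IL-6, 5 hrs, 37 C, in low-serum OPTI-MEM with 10 mM HEPES pH 7.3. Detection: 460/530 nm fluorescence.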

activity, negative = inhibition, inactive:
CN(C)Cc1ccccc1-c1cncnc1Nc1ccc(F)cc1 15.8%
COc1ccc(C(=O)N2CCC3(CCCN(c4ccc(-c5ccccc5)cc4)C3)CC2)cc1 0.229%
O=C(c1ccncc1)N1CCC[C@@]2(CCN(Cc3cc(C(F)(F)F)cc(C(F)(F)F)c3)C2)C1 -0.599%
Cn1cccc1C(=O)N1CCC[C@@]2(CCN(c3cccc(-c4ccccc4)c3)C2)C1 -14.4%
N#Cc1ccc(CN2CCC3(CC2)CCN(C(=O)c2cnccn2)CC3)cc1 -7.54%
O=C(Nc1cccc(F)c1)N1CCC2(CC1)CCN(C(=O)c1ccncc1)CC2 -7.63%
O=C(Oc1ccccc1)N1CCC[C@@]2(CCN(c3ccccc3)C2)C1 -1.51%
CC(=O)N1CCC2(CC1)CCN(c1ccccc1)CC2 2.99%
O=C(c1ccco1)N1CCC2(CCCN(c3cccc(-c4ccccc4)c3)C2)CC1 -5.55%
O=C(Oc1ccccc1)N1CCC2(CC1)CCN(c1ccccn1)CC2 -7.33%
O=C(c1csnn1)N1CCC2(CCCN(c3ccccn3)C2)CC1 9.35%
Cc1cccc(CNc2cc(-c3ccccc3C)ncn2)c1 -8.32%
O=S(=O)(c1ccccc1)N1CCC2(CCCN(Cc3ccccc3)C2)CC1 5.57%
COc1ccc(C(=O)N2CCC3(CCCN(c4ccncc4)C3)CC2)cc1 8.4%
O=C(c1ccncc1)N1CCC2(CCN(Cc3cc(C(F)(F)F)cc(C(F)(F)F)c3)CC2)CC1 -0.397%
O=c1c(CCc2ccccc2)nc2cnc(Nc3ccccc3)nc2n1Cc1cccs1 -23.5%
O=S(=O)(c1ccccc1)N1CCC2(CCCN(c3ccccc3)C2)CC1 7.82%
Cc1noc(C)c1C(=O)N1CCC2(CCCN(c3ccccn3)C2)CC1 -8.83%
Cn1cccc1C(=O)N1CCC2(CCCN(Cc3nccs3)C2)CC1 -8.95%
O=C(c1ccco1)N1CCC2(CCN(Cc3cc(C(F)(F)F)cc(C(F)(F)F)c3)CC2)CC1 0.499%
Cn1cccc1C(=O)N1CCC2(CCCN(C(=O)Nc3cccc(C#N)c3)C2)CC1 -16.1%
CC(=O)N1CCC2(CCN(Cc3ccc(C#N)cc3)CC2)CC1 6.19%
O=C(c1ccncc1)N1CCC2(CCCN(c3ncccn3)C2)CC1 5.19%
O=C(c1cnccn1)N1CCC2(CCCN(c3ccncc3)C2)CC1 -6.12%
O=C(c1cccc(F)c1)N1CCC2(CC1)CCN(c1ccccn1)CC2 -4.99%
O=C(Nc1cccc(F)c1)N1CC2(CCN(C(=O)c3ccncc3)CC2)C1 1.8%
O=C(c1ccco1)N1CCC2(CC1)CCN(c1ccccn1)CC2 -0.852%
O=C(Nc1cccc(F)c1)N1CCCC2(CCN(C(=O)c3ccco3)CC2)C1 0.264%
O=C(Nc1ccccc1)N1CCCC2(CCN(C(=O)c3cccc(F)c3)CC2)C1 -6.85%
O=C(c1cnccn1)N1CCC2(CC1)CCN(c1cccc(-c3ccccc3)c1)CC2 -13.7%
O=C(c1cccc(F)c1)N1CCC2(CCCN(c3ccccc3)C2)CC1 -11.8%
O=S(=O)(c1ccccc1)N1CCC2(CCCN(c3ccncc3)C2)CC1 9.67%
